Records with an inconclusive call do not appear. Calls of active or inactive are those of the source. The call rests on the fitted dose curve; in most records, active means well fitted inhibition curve with a large enough effect; inconclusive means small, poorly fitted or top-dose-only effect; inactive means flat fitted curve, though single readings scatter.
Columns and labels:
Test in all cases: qHTS profiling for inhibitors of Plasmodium falciparum proliferation (AID 504749); further: nearly all actives have a fitted effect of over 60% in size
Conditions in all cases: P. falciparum in erythrocytes, SYBR Green DNA, 72 h; series mostly up to 28.7 µM
CP256 = test system: CP256
In short: (§1)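 In a 72 h erythrocytic culture (37 C, humidified, 5% CO2) at 2.5% hematocrit and 0.3% starting parasitemia, compounds were tested; SYBR Green I in detergent lysis buffer stained parasite DNA overnight.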

CP260 = test system: CP260
In short: as §1

CP262 = test system: CP262
In short: as §1

CP265 = test system: CP265
In short: as §1

CP266 = test system: CP266
In short: as §1

CP268 = test system: CP268
In short: as §1

CP269 = test system: CP269
In short: as §1

CP286 = test system: CP286
In short: as §1

CP291 = test system: CP291
In short: as §1

CP297 = test system: CP297
In short: as §1

Measured: Potency
Potency means the concentration at half of the fitted maximal effect.

NCCCC(N)(C(=O)O)C(F)F (centres undefined)
inactive: all assays above

CCCCNc1cc(C(=O)O)cc(S(N)(=O)=O)c1Oc1ccccc1
inactive: all assays above

Cc1[nH]c(=O)c(C#N)cc1-c1ccncc1
inactive: all assays above

Nc1nc2ccc(OC(F)(F)F)cc2s1
inactive: all assays above

Cc1c(C)c2c(c(C)c1O)CCC(C)(COc1ccc(CC3SC(=O)NC3=O)cc1)O2 (centres undefined)
not listed: CP265 | CP269 | CP297
inactive: all other assays above

NNCCc1ccccc1
not listed: CP262 | CP266
inactive: all other assays above

CN1CCN(CCCN2c3ccccc3Sc3ccc(C(F)(F)F)cc32)CC1
active: CP260 10 µM | CP269 15.1 µM | CP286 12.6 µM

CCOC(=O)C1=C[C@@]2(CC)CCCN3CCc4c(n1c1ccccc41)[C@H]32
active: CP262 12 µM | CP268 10.7 µM | CP269 10.7 µM | CP291 13.5 µM | CP297 12 µM

O=c1n(CCCN2CCN(c3cccc(Cl)c3)CC2)nc2ccccn12
not listed: CP262
inactive: all other assays above

CC(C)NCC(O)COc1ccc(COCCOC(C)C)cc1 (centres undefined)
not listed: CP260
inactive: all other assays above

Cc1ccccc1C(OCCN(C)C)c1ccccc1 (centres undefined)
inactive: CP262 | CP266 | CP269 | CP297

NC(N)=NC(=O)c1nc(Cl)c(N)nc1N
active: CP265 11.2 µM
inactive: CP262 | CP266 | CP297

NCCc1ccc(O)c(O)c1
not listed: CP256
inactive: all other assays above

O=C1CCc2cc(OCCCCc3nnnn3C3CCCCC3)ccc2N1
not listed: CP256 | CP262 | CP265
inactive: all other assays above

CCCc1nc2c(C)cc(-c3nc4ccccc4n3C)cc2n1Cc1ccc(-c2ccccc2C(=O)O)cc1
inactive: CP256 | CP262 | CP266
active: CP260 6.31 µM | CP286 11.2 µM

Cc1cc2c(C(C)C)c(O)c(O)c(C=O)c2c(O)c1-c1c(C)cc2c(C(C)C)c(O)c(O)c(C=O)c2c1O
active: CP256 11.2 µM | CP265 12.6 µM

CC(C)C[C@H](NC(=O)[C@@H](O)[C@H](N)Cc1ccccc1)C(=O)O
inactive: CP262
active: CP256 5.62 µM | CP260 4.47 µM | CP265 11.2 µM | CP268 13.5 µM | CP269 9.53 µM | CP286 5.01 µM | CP291 5.36 µM | CP297 8.49 µM

Cn1cnc([N+](=O)[O-])c1Sc1ncnc2nc[nH]c12
not listed: CP265
inactive: all other assays above

C#Cc1cccc(Nc2ncnc3cc(OCCOC)c(OCCOC)cc23)c1
inactive: CP262 | CP265 | CP266

CCOC(=O)C1=C[C@]2(CC)CCCN3CCc4c(n1c1ccccc41)[C@@H]32
inactive: CP262
active: CP265 10 µM | CP269 13.5 µM | CP297 13.5 µM

OC(CN1CCC(Cc2ccc(F)cc2)CC1)c1ccc(Cl)cc1 (centres undefined)
inactive: CP262 | CP266
active: CP260 3.16 µM | CP286 3.55 µM

Oc1ccc(C2CNCCc3c2cc(O)c(O)c3Cl)cc1 (centres undefined)
not listed: CP286
inactive: all other assays above

Cc1oncc1C(=O)Nc1ccc(C(F)(F)F)cc1
not listed: CP260 | CP265
inactive: all other assays above

CCCc1nn(C)c2c(=O)[nH]c(-c3cc(S(=O)(=O)N4CCN(C)CC4)ccc3OCC)nc12
not listed: CP291
inactive: all other assays above

O=NN(CCCl)C(=O)NCCCl
not listed: CP286
inactive: all other assays above

C1COC(NC(C2CC2)C2CC2)=N1
inactive: CP262 | CP266 | CP268 | CP269 | CP286 | CP297

Clc1ccc(Nc2nnc(Cc3ccncc3)c3ccccc23)cc1
not listed: CP260 | CP286
inactive: all other assays above

CCOC(=O)N1CCC(=C2c3ccc(Cl)cc3CCc3cccnc32)CC1
active: CP260 12.6 µM | CP265 10 µM | CP297 13.5 µM
inactive: CP262
